The results in this text go back to PubChem BioAssay (EPA / NIEHS).

Activity calls are given as the source filed them. Rule for the calls: active = hit-call score of the fitted dose curve at least 0.9, where 1 is the maximum; inactive = score below 0.9.

Read-out in the assay: CYP2E1 (gene 1571)
Description: LTEA_HepaRG_CYP2E1: Life Technologies and Expression Analysis (LTEA) Assay for CYP2E1 using HepaRG (AID 2283485). The settings on record: mRNA level, 48 h; actives raise or lower the signal. How it is done:
LTEA_HepaRG is a cell based, multiplexed-readout assay that uses HepaRG, a human liver cell line, with measurements taken at 48 hours after chemical dosing on a 96-well plate.LTEA_HepaRG_CYP2E1 is one of 102 assay component(s) measured in the LTEA HepaRG cell culture assay. It is a marker of NR mediated metabolism.Data from the assay component LTEA_HepaRG_CYP2E1 was analyzed into 1 endpoint. This assay endpoint, LTEA_HepaRG_CYP2E1, was analyzed with bidirectional fitting relative to DMSO as the negative control and baseline of activity. Using a type of inducible reporter, measures of mRNA induction for gain or loss-of-signal activity can be used to understand regulation of transcription factor activity. To generalize the intended target to other relatable targets, this assay endpoint is annotated to the cyp intended target family, where the subfamily is xenobiotic metabolism.
A total of 1060 chemcials from the ToxCast library were tested in eight-point concentration-response experiments. Cell culture and cytotoxicity assays were conducted at Thermo Fisher Scientific's Custom Services facility (Madison, WI). A single lot of human HepaRG cells (Thermo Fisher Scientific, Frederick, MD) was used for the cell culture experiments. 96-well format collagen type I coated plates of human HepaRG cells were prepared using established methods. Briefly, cryopreserved HepaRG cells were thawed, plated at a density of approximately 100,000 cells/well in HepaRG Thaw, Plate, and General Purpose media (HPRG770, Thermo Fisher Scientific), and incubated for 48 hours. 0.5% DMSO was selected as vehicle control to balance the requisite need of DMSO in HepaRG cultures to maintain differentiation (for example, baseline metabolism, proportions of hepatocytes vs. cholangiocytes), while enabling further hepatic receptor pathway activation (for example, PXR and CAR) in response to chemical exposure. 48 hours after plating, the culture medium was replaced with HepaRG Serum-Free Incudtion Media. Cells were exposed to each test chemical in duplicate and maintained in CO2 incubators for another 48 hours. Chemical plates were thawed to room temperature and 200x concentrations of treatment groups were prepared. 8-point conentration-reponse curves were made with the highest exposure at 100 uM, followed by half-log dilutions, all in 0.5% DMSO. Each test plate contained variouse controls, induction positive controls (1mM phenobarbital), cytotoxicity positive controls ([…] aflatoxin B1), vehicle controls (0.5% DMSO), and total lysis controls (0.5% DMSO). Cell morphology images were taken using an Essen IncuCyte FLR automated microscope, with six 96-well plates imaged in about 24 minutes. Images were captured and exported and JPEG files. Spent culture media was transfered to black-well plates for the LDH assay, and remaining media was sorted at -80 C for later use. Cells were treated with RLT buffer and frozen until shipped for gene expression analysis. Total RNA was isolated from the cell suspension in 75 uL of Buffer RLT (Qiagen, Germantown, MD 20874) by Quintiles/Expression Analysis (Durham, NC) using a custom isolation procedure. Total RNA from each plate well was transferred to a preamplification plate. Fluidigm's 96.96 Dynamic ArrayTM (Fluidigm, Amsterdam, the Netherlands) technology was used for gene expression analyses by quantitative reverse transcription polymerase chain reaction (qRT-PCR, performed by Quintiles/Expression Analysis, Durham, NC)89. Standard TaqManTM Assays (Applied Biosystems/ThermoFisher Scientific, Foster City, CA) were used to assess the expression of 93 genes selected based on their selectivity and sensitivity to important hepatic receptors known to be modulated by environmental chemicals; importance in human hepatocyte functionality; and hepatotoxicity. […]
In the case of `O=C=NCCCCCCN=C=O`, the result was inactive.
Take `Cc1ccc2oc(CN(Cc3ccccc3)C(=O)Nc3c(F)cc(F)cc3F)c(-c3ccc(Cl)cc3)c2c1`: the AC50 is 28.4 µM (active).
For the molecule `COCC(C)OCC(C)OCC(C)O` (stereo not given), the AC50 is 50 µM (active).
On to `Cc1c2ccccc2c(C)c2c1ccc1ccccc12`, for which the AC50 was 18.8 µM (active).
For `CO[C@H]1/C=C/O[C@@]2(C)Oc3c(C)c(O)c4c(O)c(c(/C=N/N5CCN(C)CC5)c(O)c4c3C2=O)NC(=O)/C(C)=C\C=C\[C@H](C)[C@H](O)[C@@H](C)[C@@H](O)[C@@H](C)[C@H](OC(C)=O)[C@@H]1C`, the half-maximal activity concentration (AC50) is 1.06 µM (active).
For `CCCCCCCCCC(=O)O`, the molecule was called inactive.
As to `CC[C@@H]1C[C@H](N(Cc2cc(C(F)(F)F)cc(C(F)(F)F)c2)C(C)=O)c2cc(C(F)(F)F)ccc2N1C(=O)OC(C)C`, the AC50 was 3.17 µM (active).
As to `CCN(CC)C(=O)c1cc(S(=O)(=O)Cc2ccccc2)c(N2CCC(c3ccccc3)CC2)cc1N(CC)CCN(C)C`, the concentration at half-maximal activity (AC50) is 26 µM (active).
Take `Clc1cc(Cl)c2c(c1)N=C1CCCCCN1C2`: the AC50 is 32.1 µM (active).
Still for that read-out and setting: with `CC(C)(C)c1cc(/C=C2\SC(N)=NC2=O)cc(C(C)(C)C)c1O` the figure was 83.2 µM (active); with `CN(C[C@@H](CC[N+]12CCC(C3CCCCC3)(CC1)CC2)c1ccc(Cl)c(Cl)c1)C(=O)c1cc(C(F)(F)F)cc(C(F)(F)F)c1`, 13.7 µM (active).
Take `CCCCCCCCOc1ccc(C(=O)c2ccccc2)c(O)c1`: the outcome was inactive.
On to `O=C(O)Cn1c(=O)n(Cc2ccc(Br)cc2F)c(=O)c2ccc(Cl)cc21`, for which the half-maximal activity concentration (AC50) is 25.8 µM (active).
With `c1ccc(C[n+]2cccc3ccccc32)cc1`, the AC50 was 24.6 µM (active).
Regarding `Cc1cccc2ccccc12`, the result was inactive.
Consider `CN(C)C(=O)C1(N2CCCCC2)CCN(CC[C@@]2(c3ccc(Cl)c(Cl)c3)CN(C(=O)c3ccccc3)CCO2)CC1`, for which the AC50 is 8.56 µM (active).
Take `CCN(Cc1cccnc1)C(=O)c1cccc(Cl)c1[C@]1(C)C(=O)N(Cc2ccc(OC)cc2OC)c2ccc(Cl)cc21`: the AC50 was 16.1 µM (active).
For the molecule `CC(O)CC(C)(C)O` (stereo not given), the call was inactive.
As for `CC(C)(c1cc(Br)c(O)c(Br)c1)c1cc(Br)c(O)c(Br)c1`, the AC50 is 85.6 µM (active).
Same read-out and setting: with `OC12N=C(c3ccccc3)SC1Cc1cc(Cl)ccc12` (stereo not given) the figure was 16 µM (active).
Take `CCO[Si](CCCNC(N)=O)(OCC)OCC`: the molecule was classed as inactive.
Consider `CCOC(=O)O[C@H](C)OC(=O)c1ccc2c(c1)cc(C(=O)NC1CCN(C(C)C)CC1)n2Cc1cc(-c2ccc(Cl)s2)on1`, for which the call was inactive.
With `CCCC(=O)OCCC(C)C`, the result was inactive.
Consider `CN1C(=O)CC[C@H]1c1cccnc1`, for which the result was inactive.
Regarding `CC[C@H](NC(=O)c1cc(F)ccc1NS(=O)(=O)c1cccc2cccnc12)c1ccccc1`, the AC50 is 22.3 µM (active).
`O=CCCCC=O`: the molecule was classed as inactive.
For the molecule `O=C(O)c1ccccc1-n1cc(C(=O)O)c(=O)c2cc(Nc3c(F)cc(F)cc3Cl)c(Cl)cc21`, the AC50 is 25.5 µM (active).
`CCN(Cc1cccc(S(=O)(=O)O)c1)c1ccc(C(=C2C=CC(=[N+](CC)Cc3cccc(S(=O)(=O)O)c3)C=C2)c2ccccc2S(=O)(=O)[O-])cc1`: the molecule was classed as inactive.
Take `Clc1ccccc1C(c1ccccc1)(c1ccccc1)n1ccnc1`: the AC50 is 11.3 µM (active).
In the case of `O=c1[nH]sc2ccccc12`, the outcome was inactive.
Consider `Cc1cn([C@H]2C[C@H](N=[N+]=[N-])[C@@H](CO)O2)c(=O)[nH]c1=O`, for which the result was inactive.
`CCCCCCCC[Si](OCC)(OCC)OCC`: the molecule was classed as inactive.
Consider `CN(C)c1ccc(C(=C2C=CC(=[N+](C)C)C=C2)c2ccc(N(C)C)cc2)cc1`, for which the AC50 is 2.31 µM (active).
As for `COc1cccc([C@H](O)C2CCN(CCc3ccc(F)cc3)CC2)c1OC`, the half-maximal activity concentration (AC50) was 16.7 µM (active).
On to `O=C(O)c1ccccc1C(=O)OCc1ccccc1`, for which the result was inactive.
For the molecule `CC(=O)N1CCN(c2ccc(OC[C@H]3CO[C@](Cn4ccnc4)(c4ccc(Cl)cc4Cl)O3)cc2)CC1`, the AC50 was 12.9 µM (active).
For `CCCCCCCCN(C)CCCCCCCC`, the molecule was called inactive.
For `c1ccc2n[nH]nc2c1`, the molecule was called inactive.
Same read-out and setting: with `Cc1ncc(CO)c(CO)c1O` the entry was “inactive”.
As for `NC(=O)c1nc(-c2cccc(-c3cc(F)ccc3OCC(F)(F)C(F)(F)F)c2)n[nH]1`, the AC50 was 16.9 µM (active).
